# Laboratory results published in PubChem BioAssay (EPA / NIEHS).
# Several values for one entry are separate records, joined by “and”; a condition that tells them apart may be missing. Equal entries are not always repeated. Records with an inconclusive call do not appear. Activity calls are given as the source filed them. The calls were made as follows, unless noted: active = hit-call score of the fitted dose curve at least 0.9, where 1 is the maximum; inconclusive = response in the unintended direction; inactive = score below 0.9.
# Tests used:
# [1] = CCTE_Padilla_ZF_144hpf_TERATOSCORE: (Legacy) CCTE's 144 Hour Post-fertilization zebrafish Assay Teratoscore, Padilla Lab (AID 2283679; active = hit-call score of the fitted dose curve at least 0.9, where 1 is the maximum; inactive = score below 0.9;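 as to AC50: zebrafish embryos with chorions exposed by immersion from 6-8 hpf to 5 dpf with daily renewal; teratogenicity score from eye scoring of death hatching and malformations at 144 hpf; higher score means more developmental defects relative to DMSO baseline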)
# How it was run: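 Larvae scored by eye at 144 hpf for death, hatching and malformations after a day in clean Hanks'. Before that, daily-renewed exposure at 80 uM (0.4% DMSO, 26C) from roughly 6-8 hpf through 5 dpf, 4 embryos per chemical.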
# [2] = read-out: ABC Transporter (ABCB11), ABCB11 (gene 8647); test: CLD_ABCB11_6hr: CellzDirect (CLD) Gene Expression Assay for ABC Transporter (ABCB11) at 6 hours (AID 2283675);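 also: hits raise ABCB11 mRNA level so AC50 marks induction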
# Method: (§1) CLD_6hr is a cell-based, multiplexed-readout assay that uses hepatocyte, a human liver primary cell, with measurements taken at 6 hours after chemical dosing in a 96-well plate.CLD_ABCB11_6hr is one of 16 assay component(s) measured or calculated from the CLD_6hr assay. It is designed to make measurements of mRNA induction, a form of inducible reporter, as detected with chemiluminescence signals by Quantitative Nuclease Protection Assay (qNPA) technology.Data from the assay component CLD_ABCB11_6hr was analyzed at the endpoint, CLD_ABCB11_6hr, in the positive analysis fitting direction relative to DMSO as the negative control and baseline of activity. […] Furthermore, this assay endpoint can be referred to as a primary readout. […]
# (§2) Human hepatocyte cultures were treated daily for two consecutive days with fresh dosing solutions containing appropriate concentrations of the 320 ToxCast chemicals (chemical identities were blinded to CellzDirect and other ToxCast collaborators), vehicle control (0.2% DMSO), and positive control inducers as summarized in Table 1. […] Cultures for each treatment group (i.e., media, vehicle [0.2% DMSO], positive control inducers [multiple concentrations], and the ToxCast chemicals [multiple concentrations]) were observed and cell morphology was assessed relative to vehicle control cultures at each harvest time point (0, 6, 24, or 48 h). […]
# [3] = CLD_ACTIN_6hr: CellzDirect (CLD) Gene Expression Assay for Baseline Control (Actin) at 6 hours (AID 2283676);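 also: active means increased actin mRNA relative to DMSO vehicle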
# How it was run: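 Baseline actin transcript level measured by qNPA (S1 nuclease protection, chemiluminescence) in human hepatocyte cultures 6 h after chemical exposure; 0.2% DMSO vehicle as reference, cytotoxicity noted from morphology.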
# [4] = read-out: Cytochrome P450 2B6 (Homo sapiens) (UniProt P20813); test: CLD_CYP2B6_6hr: CellzDirect (CLD) Gene Expression Assay for xenobiotic metabolism (CYP2B6) at 6 hours (AID 2283677);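 also: actives raise CYP2B6 transcript above DMSO baseline so AC50 marks an inducer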
# How it was run: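 CYP2B6 transcript levels, read by chemiluminescent qNPA, were fitted for increase versus DMSO baseline; cultured human liver hepatocytes from two donor preparations were harvested 6 h after exposure to test chemicals at multiple concentrations.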
# [5] = read-out: Cytochrome P450 3A4 (Homo sapiens) (UniProt P08684); test: CLD_CYP3A4_6hr: CellzDirect (CLD) Gene Expression Assay for xenobiotic metabolism (CYP3A4) at 6 hours (AID 2283680)
# Method: CLD_6hr is a cell-based, multiplexed-readout assay that uses hepatocyte, a human liver primary cell, with measurements taken at 6 hours after chemical dosing in a 96-well plate.CLD_CYP3A4_6hr is one of 16 assay component(s) measured or calculated from the CLD_6hr assay. It is designed to make measurements of mRNA induction, a form of inducible reporter, as detected with chemiluminescence signals by Quantitative Nuclease Protection Assay (qNPA) technology.Data from the assay component CLD_CYP3A4_6hr was analyzed at the endpoint, CLD_CYP3A4_6hr, in the positive analysis fitting direction relative to DMSO as the negative control and baseline of activity. Using a type of inducible reporter, gain-of-signal activity can be used to understand changes in the reporter gene as they relate to the gene CYP3A4. Furthermore, this assay endpoint can be referred to as a primary readout. To generalize the intended target to other relatable targets, this assay endpoint is annotated to the cyp intended target family, where subfamily is xenobiotic metabolism.
# (§3) Human hepatocyte cultures were treated daily for two consecutive days with fresh dosing solutions containing appropriate concentrations of the 320 ToxCast chemicals (chemical identities were blinded to CellzDirect and other ToxCast collaborators), vehicle control (0.2% DMSO), and positive control inducers as summarized in Table 1. […] These replicate data, coupled with internal replicates designed within the blinded ToxCast chemical library, provided additional data to evaluate interindividual differences between hepatocyte preparations and their potential impact on chemical profiles.Cell morphology and integrity were evaluated using phase-contrast microscopy as an indicator of hepatocyte cell health (Tyson & Green, 1987). Cultures for each treatment group (i.e., media, vehicle [0.2% DMSO], positive control inducers [multiple concentrations], and the ToxCast chemicals [multiple concentrations]) were observed and cell morphology was assessed relative to vehicle control cultures at each harvest time point (0, 6, 24, or 48 h). […] Images were evaluated at the conclusion of the study to assess changes in cell integrity and account for the effects of chemical exposure on uncharacteristic changes in concentration-dependent gene expression profiles. […]
# [6] = read-out: Glyceraldehyde-3-phosphate dehydrogenase (Homo sapiens) (UniProt P04406); test: CLD_GAPDH_6hr: CellzDirect (CLD) Gene Expression Assay for Baseline Control (Glyceraldehyde 3-phosphate dehydrogenase) at 6 hours (AID 2283681);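 also: active means increased signal relative to DMSO vehicle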
# Method: CLD_6hr is a cell-based, multiplexed-readout assay that uses hepatocyte, a human liver primary cell, with measurements taken at 6 hours after chemical dosing in a 96-well plate.CLD_GAPDH_6hr is one of 16 assay component(s) measured or calculated from the CLD_6hr assay. It is designed to make measurements of mRNA induction, a form of inducible reporter, as detected with chemiluminescence signals by Quantitative Nuclease Protection Assay (qNPA) technology.Data from the assay component CLD_GAPDH_6hr was analyzed at the endpoint, CLD_GAPDH_6hr, in the positive analysis fitting direction relative to DMSO as the negative control and baseline of activity. Using a type of inducible reporter, gain-of-signal activity can be used to understand changes in the reporter gene as they relate to the gene GAPDH. Furthermore, this assay endpoint can be referred to as a secondary readout, because this assay has produced multiple assay endpoints where this one serves a background control function. To generalize the intended target to other relatable targets, this assay endpoint is annotated to the background measurement intended target family, where subfamily is baseline control.
# as §3
# [7] = read-out: xenobiotic metabolism (CYP1A2), CYP1A2 (gene 1544); test: CLD_CYP1A2_24hr: CellzDirect (CLD) Gene Expression Assay for xenobiotic metabolism (CYP1A2) at 24 hours (AID 2283683)
# How it was run: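 CYP1A2 mRNA induction measured by quantitative nuclease protection (chemiluminescent) in human primary hepatocytes 24 h after multi-concentration chemical dosing with daily fresh solutions. DMSO (0.2%) baseline; positive-direction fitting; morphology-based cytotoxicity noted.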
# [8] = read-out: ABC Transporter (ABCB11), ABCB11 (gene 8647); test: CLD_ABCB11_24hr: CellzDirect (CLD) Gene Expression Assay for ABC Transporter (ABCB11) at 24 hours (AID 2283674; active = hit-call score of the fitted dose curve at least 0.9, where 1 is the maximum; inactive = score below 0.9)
# Method: as §1, with “CLD_24hr is” for “CLD_6hr is”, “at 24” for “at 6”, “96-well plate.CLD_ABCB11_24hr” for “96-well plate.CLD_ABCB11_6hr”, “the CLD_24hr” for “the CLD_6hr”, “component CLD_ABCB11_24hr” for “component CLD_ABCB11_6hr”, “endpoint, CLD_ABCB11_24hr,” for “endpoint, CLD_ABCB11_6hr,”
# as §2
# [9] = read-out: Cytochrome P450 2C19 (Homo sapiens) (UniProt P33261); test: CLD_CYP2C19_6hr: CellzDirect (CLD) Gene Expression Assay for xenobiotic metabolism (CYP2C19) at 6 hours (AID 2283678)
# How it was run: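 CYP2C19 transcript induction was quantified by quantitative nuclease protection assay with chemiluminescent read-out, 6 h after dosing. Cells were primary human hepatocytes from two donor preparations, given fresh dosing solutions daily in 0.2% DMSO vehicle. Activity was relative to DMSO.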
# [10] = read-out: HMG-CoA synthase (HMGCS2), HMGCS2 (gene 3158); test: CLD_HMGCS2_6hr: CellzDirect (CLD) Gene Expression Assay for HMG-CoA synthase (HMGCS2) at 6 hours (AID 2283682);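 also: actives raise HMGCS2 transcript above the 0.2% DMSO vehicle baseline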
# Method: as §1, with “plate.CLD_HMGCS2_6hr” for “plate.CLD_ABCB11_6hr”, “CLD_HMGCS2_6hr” for “CLD_ABCB11_6hr”, “CLD_HMGCS2_6hr,” for “CLD_ABCB11_6hr,”
# as §2
# Cytochrome P450 3A4 (Homo sapiens), sequence (P08684 whole entry, looked up): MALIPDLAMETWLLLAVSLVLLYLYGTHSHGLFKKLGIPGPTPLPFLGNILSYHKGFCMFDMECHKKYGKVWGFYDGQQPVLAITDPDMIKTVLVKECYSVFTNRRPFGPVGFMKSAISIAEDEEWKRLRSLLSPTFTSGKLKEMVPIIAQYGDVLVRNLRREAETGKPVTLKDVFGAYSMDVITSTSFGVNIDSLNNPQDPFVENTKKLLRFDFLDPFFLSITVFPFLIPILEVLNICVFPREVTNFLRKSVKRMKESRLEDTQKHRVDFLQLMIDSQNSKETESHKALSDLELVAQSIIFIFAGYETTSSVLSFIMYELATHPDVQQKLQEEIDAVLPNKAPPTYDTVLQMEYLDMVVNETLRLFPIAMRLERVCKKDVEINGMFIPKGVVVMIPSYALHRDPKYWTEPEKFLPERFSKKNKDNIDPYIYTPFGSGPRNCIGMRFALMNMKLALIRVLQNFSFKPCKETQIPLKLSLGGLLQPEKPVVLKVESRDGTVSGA
# Glyceraldehyde-3-phosphate dehydrogenase (Homo sapiens), sequence (P04406 whole entry, looked up): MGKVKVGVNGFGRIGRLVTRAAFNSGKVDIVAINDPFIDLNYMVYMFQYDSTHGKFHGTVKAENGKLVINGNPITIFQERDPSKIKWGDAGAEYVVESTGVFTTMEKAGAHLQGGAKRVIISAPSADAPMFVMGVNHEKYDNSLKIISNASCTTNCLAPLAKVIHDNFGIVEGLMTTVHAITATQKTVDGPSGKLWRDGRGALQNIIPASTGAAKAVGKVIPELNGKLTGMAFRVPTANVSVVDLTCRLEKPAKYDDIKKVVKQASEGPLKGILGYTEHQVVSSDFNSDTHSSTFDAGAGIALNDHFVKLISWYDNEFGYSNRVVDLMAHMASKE
# Cytochrome P450 2C19 (Homo sapiens), sequence (P33261 whole entry, looked up): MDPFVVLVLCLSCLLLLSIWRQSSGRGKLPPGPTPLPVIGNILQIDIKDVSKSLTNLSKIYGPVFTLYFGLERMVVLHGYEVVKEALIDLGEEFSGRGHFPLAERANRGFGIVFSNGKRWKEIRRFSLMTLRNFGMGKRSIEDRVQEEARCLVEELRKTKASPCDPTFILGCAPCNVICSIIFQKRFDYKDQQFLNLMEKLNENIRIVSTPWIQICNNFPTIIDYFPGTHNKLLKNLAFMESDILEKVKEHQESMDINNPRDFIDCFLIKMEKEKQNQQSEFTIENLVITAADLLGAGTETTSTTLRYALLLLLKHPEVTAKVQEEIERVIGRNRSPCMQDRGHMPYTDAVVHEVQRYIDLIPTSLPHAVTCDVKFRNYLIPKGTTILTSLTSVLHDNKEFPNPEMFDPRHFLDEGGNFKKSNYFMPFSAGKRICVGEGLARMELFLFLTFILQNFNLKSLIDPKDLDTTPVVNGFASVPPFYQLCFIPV
smiles,measurement,setting,value
C[C@]12CCC(=O)C=C1CC[C@@H]1[C@@H]2CC[C@]2(C)C(=O)CC[C@@H]12,AC50,[1],31.8 µM (active)
CC(C)(O)C(=O)Nc1ccc([N+](=O)[O-])c(C(F)(F)F)c1,AC50,[1],31.4 µM (active)
COc1ccc(O)c(C(C)(C)C)c1,AC50,[1],57.8 µM (active)
CC(C)(c1ccccc1)c1ccc(O)cc1,AC50,[1],4.83 µM (active)
CCC(C)(c1ccc(O)cc1)c1ccc(O)cc1,AC50,[1],15.5 µM (active) and 1.34 µM (active)
CCC(C)(CC)c1cc(NC(=O)c2c(OC)cccc2OC)on1,outcome,[2],inactive
same,outcome,[3],inactive
same,AC50,[4],0.116 µM (active)
same,AC50,[1],58.2 µM (active)
same,AC50,[5],0.0356 µM (active)
same,outcome,[6],inactive
same,AC50,[7],8.57 µM (active)
COS(=O)(=O)OC,outcome,[1],inactive
Cc1cc2c3c(c1)C(c1ccccc1)=N[C@@H](NC(=O)c1ccncc1)C(=O)N3CC2,AC50,[1],54.4 µM (active)
CCSC(=O)N(CC)C1CCCCC1,outcome,[8],inactive
same,outcome,[2],inactive
same,outcome,[3],inactive
same,AC50,[4],3.97 µM (active)
same,outcome,[9],inactive
same,outcome,[1],inactive
same,outcome,[5],inactive
same,outcome,[7],inactive
CN(C)CCO,outcome,[1],inactive
Cc1ccccc1CO[C@@H]1C[C@@]2(C(C)C)CC[C@]1(C)O2,outcome,[3],inactive
same,AC50,[1],73.1 µM (active)
same,outcome,[6],inactive
same,AC50,[7],16.5 µM (active)
O=C(O)C(F)(F)C(F)(F)C(F)(F)C(F)(F)C(F)(F)C(F)(F)C(F)(F)C(F)(F)F,AC50,[1],53.7 µM (active)
CCC(C)c1cc([N+](=O)[O-])cc([N+](=O)[O-])c1O (stereo unspecified),AC50,[1],0.167 µM (active)
CN(C)c1nc(=O)n(C2CCCCC2)c(=O)n1C,outcome,[3],inactive
same,outcome,[4],inactive
same,outcome,[1],inactive
same,outcome,[5],inactive
same,outcome,[6],inactive
same,outcome,[10],inactive
same,outcome,[7],inactive
